About 8,800 targets were measured; listed, in parts, are those with a hit and a random draw of the rest. About 0.5% of all pairs of compound and target were hits. Values without a mark were called inactive.
How the values were obtained:
Assay in all cases: log2 fold change, soluble protein after heating vs DMSO (PISA); higher = thermal stabilisation; K562 lysate, 10 uM; active = over 0.2 and 3.5 SD of the protein, either way, in both replicates (recomputed)
vemurafenib = compound: CCCS(=O)(=O)Nc1ccc(F)c(C(=O)c2c[nH]c3ncc(-c4ccc(Cl)cc4)cc23)c1F [vemurafenib]
Outline: (§1)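 To prepare the extract, K562 pellets were dounce-homogenised in PBS pH 7.4 with 1 mM MgCl2, giving crude material at 1 mg/mL protein. This was treated with 10 μM compound for 30 min, then heated in aliquots for 3 min over 48°C-58°C before pooling and addition of NP-40 to 0.5% at 4°C. Centrifugation at 21,000xg for 90 min left soluble protein in the supernatant, which TMTpro 16plex LC-MS/MS quantified with equalised channel sums. Results are log-two fold changes in thermal stability compared with solvent controls, from duplicates.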

[1] = compound: CCCS(=O)(=O)Nc1ccc(F)c(C(=O)c2c[nH]c3ncc(Cl)cc23)c1F
Outline: as §1

barasertib = compound: CCN(CCCOc1ccc2c(Nc3cc(CC(=O)Nc4cccc(F)c4)[nH]n3)ncnc2c1)CCOP(=O)(O)O [barasertib]
Outline: as §1

[2] = compound: CC[C@@H]1C(=O)N(C)c2cnc(Nc3ccc(C(=O)NC4CCN(C)CC4)cc3OC)nc2N1C1CCCC1
Outline: as §1

volasertib = compound: CC[C@@H]1C(=O)N(C)c2cnc(Nc3ccc(C(=O)N[C@H]4CC[C@H](N5CCN(CC6CC6)CC5)CC4)cc3OC)nc2N1C(C)C [volasertib]
Outline: as §1

[3] = compound: CCn1c(C(=O)N(C2CC2)C2CC2)cc2c3c(ncn3C)c(Nc3cc(C)n(C)n3)nc21
Outline: as §1

[4] = compound: CCn1cc(-c2ccnc3[nH]c(-c4cccc(CN(C)C)c4)cc23)c(-c2ccc(NC(=O)N(C)C)cc2)n1
Outline: as §1

[5] = compound: CN1CCC(CNc2ccc3ncc(-c4cccc(OC(F)(F)F)c4)n3n2)CC1
Outline: as §1

saracatinib = compound: CN1CCN(CCOc2cc(OC3CCOCC3)c3c(Nc4c(Cl)ccc5c4OCO5)ncnc3c2)CC1 [saracatinib]
Outline: as §1

sotrastaurin = compound: CN1CCN(c2nc(C3=C(c4c[nH]c5ccccc45)C(=O)NC3=O)c3ccccc3n2)CC1 [sotrastaurin]
Outline: as §1

alvocidib = compound: CN1CC[C@H](c2c(O)cc(O)c3c(=O)cc(-c4ccccc4Cl)oc23)[C@H](O)C1 [alvocidib]
Outline: as §1

Tubastatin A = compound: CN1CCc2c(c3ccccc3n2Cc2ccc(C(=O)NO)cc2)C1 [Tubastatin A]
Outline: as §1

[6] = compound: CNC(=O)C1=CC=CC=C1NC2=NC(=NC=C2Cl)NC3=C(C=C(C=C3)N4CCOCC4)OC
Outline: as §1

defactinib = compound: CNC(=O)c1ccc(Nc2ncc(C(F)(F)F)c(NCc3nccnc3N(C)S(C)(=O)=O)n2)cc1 [defactinib]
Outline: as §1

[7] = compound: CNc1nc(-c2ccc3c(N)n[nH]c3c2)cc(N2C[C@@H](C(=O)NC3CCCCC3)CC[C@H]2C)n1
Outline: as §1

encorafenib = compound: COC(=O)N[C@@H](C)CNc1nccc(-c2cn(C(C)C)nc2-c2cc(Cl)cc(NS(C)(=O)=O)c2F)n1 [encorafenib]
Outline: as §1

[8] = compound: COC(=O)[C@H](CCSC)NC(=O)C1=C(C=C(C=C1)NC[C@H](CS)N)C2=CC=CC=C2
Outline: as §1

alisertib = compound: COc1cc(Nc2ncc3c(n2)-c2ccc(Cl)cc2C(c2c(F)cccc2OC)=NC3)ccc1C(=O)O [alisertib]
Outline: as §1

[9] = compound: COc1cc2nc(-c3cc(F)ccc3O)nc(N[C@@H]3CNC[C@H]3C(C)(C)O)c2cc1OC
Outline: as §1

gefitinib = compound: COc1cc2ncnc(Nc3ccc(F)c(Cl)c3)c2cc1OCCCN1CCOCC1 [gefitinib]
Outline: as §1

Sequence of UniProt Q9H497 (Q9H497 whole entry, looked up): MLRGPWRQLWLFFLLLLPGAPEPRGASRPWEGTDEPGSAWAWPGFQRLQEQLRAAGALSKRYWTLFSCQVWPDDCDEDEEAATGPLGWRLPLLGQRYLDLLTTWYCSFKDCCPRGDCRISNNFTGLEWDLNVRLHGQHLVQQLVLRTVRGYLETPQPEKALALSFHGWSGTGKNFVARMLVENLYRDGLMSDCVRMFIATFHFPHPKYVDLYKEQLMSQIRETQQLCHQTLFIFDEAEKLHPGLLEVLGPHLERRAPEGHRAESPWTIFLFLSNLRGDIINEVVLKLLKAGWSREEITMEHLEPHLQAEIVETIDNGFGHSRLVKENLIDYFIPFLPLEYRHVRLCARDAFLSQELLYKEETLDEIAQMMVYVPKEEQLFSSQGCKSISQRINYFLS
Sequence of UniProt Q96S44 (Q96S44 whole entry, looked up): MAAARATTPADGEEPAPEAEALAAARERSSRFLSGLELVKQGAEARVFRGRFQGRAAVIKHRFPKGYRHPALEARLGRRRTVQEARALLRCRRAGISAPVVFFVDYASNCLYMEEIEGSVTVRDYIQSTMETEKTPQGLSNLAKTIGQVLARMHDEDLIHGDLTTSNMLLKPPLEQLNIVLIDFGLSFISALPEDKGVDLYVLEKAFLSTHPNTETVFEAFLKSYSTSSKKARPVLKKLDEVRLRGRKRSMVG
Sequence of UniProt Q53H54 (Q53H54 whole entry, looked up): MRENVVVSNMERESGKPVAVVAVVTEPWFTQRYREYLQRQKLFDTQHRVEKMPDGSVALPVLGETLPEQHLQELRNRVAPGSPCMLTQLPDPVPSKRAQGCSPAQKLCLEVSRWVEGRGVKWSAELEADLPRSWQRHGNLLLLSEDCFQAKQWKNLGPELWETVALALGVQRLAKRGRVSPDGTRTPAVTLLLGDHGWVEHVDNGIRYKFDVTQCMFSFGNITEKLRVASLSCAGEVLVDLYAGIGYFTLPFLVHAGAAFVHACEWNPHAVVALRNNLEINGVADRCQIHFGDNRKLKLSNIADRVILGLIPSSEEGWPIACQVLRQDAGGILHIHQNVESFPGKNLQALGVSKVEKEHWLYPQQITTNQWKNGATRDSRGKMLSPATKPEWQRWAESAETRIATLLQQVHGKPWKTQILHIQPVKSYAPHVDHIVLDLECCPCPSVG
Sequence of UniProt Q5T6F2 (Q5T6F2 whole entry, looked up): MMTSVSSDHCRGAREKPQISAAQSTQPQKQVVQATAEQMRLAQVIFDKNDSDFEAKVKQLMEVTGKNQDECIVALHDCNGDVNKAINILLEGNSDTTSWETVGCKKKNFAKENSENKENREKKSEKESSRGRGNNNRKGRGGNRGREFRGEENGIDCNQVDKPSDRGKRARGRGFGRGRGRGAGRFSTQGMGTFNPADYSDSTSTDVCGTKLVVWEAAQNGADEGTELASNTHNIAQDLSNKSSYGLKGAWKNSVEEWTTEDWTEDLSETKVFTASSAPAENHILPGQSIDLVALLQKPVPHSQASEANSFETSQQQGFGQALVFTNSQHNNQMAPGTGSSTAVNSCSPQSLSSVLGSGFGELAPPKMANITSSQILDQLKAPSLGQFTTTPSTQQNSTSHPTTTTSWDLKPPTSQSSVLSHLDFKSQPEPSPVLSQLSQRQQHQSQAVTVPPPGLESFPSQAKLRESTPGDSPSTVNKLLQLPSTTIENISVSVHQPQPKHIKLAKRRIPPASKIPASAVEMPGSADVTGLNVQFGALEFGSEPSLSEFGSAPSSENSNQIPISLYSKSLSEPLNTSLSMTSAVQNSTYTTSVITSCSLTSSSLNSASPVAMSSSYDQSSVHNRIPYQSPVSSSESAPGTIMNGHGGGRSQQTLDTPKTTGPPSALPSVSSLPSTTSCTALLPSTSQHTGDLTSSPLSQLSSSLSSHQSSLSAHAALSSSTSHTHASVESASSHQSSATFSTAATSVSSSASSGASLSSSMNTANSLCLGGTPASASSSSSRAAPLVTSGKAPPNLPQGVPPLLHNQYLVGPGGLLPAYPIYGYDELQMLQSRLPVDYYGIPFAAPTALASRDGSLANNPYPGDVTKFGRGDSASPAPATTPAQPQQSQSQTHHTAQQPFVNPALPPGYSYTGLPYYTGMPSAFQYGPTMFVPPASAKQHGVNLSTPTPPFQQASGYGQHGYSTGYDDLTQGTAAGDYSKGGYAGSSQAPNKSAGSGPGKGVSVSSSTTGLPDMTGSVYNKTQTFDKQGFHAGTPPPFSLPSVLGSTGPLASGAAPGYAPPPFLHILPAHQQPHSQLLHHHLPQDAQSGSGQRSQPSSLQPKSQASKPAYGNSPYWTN
Sequence of UniProt O60704 (O60704 whole entry, looked up): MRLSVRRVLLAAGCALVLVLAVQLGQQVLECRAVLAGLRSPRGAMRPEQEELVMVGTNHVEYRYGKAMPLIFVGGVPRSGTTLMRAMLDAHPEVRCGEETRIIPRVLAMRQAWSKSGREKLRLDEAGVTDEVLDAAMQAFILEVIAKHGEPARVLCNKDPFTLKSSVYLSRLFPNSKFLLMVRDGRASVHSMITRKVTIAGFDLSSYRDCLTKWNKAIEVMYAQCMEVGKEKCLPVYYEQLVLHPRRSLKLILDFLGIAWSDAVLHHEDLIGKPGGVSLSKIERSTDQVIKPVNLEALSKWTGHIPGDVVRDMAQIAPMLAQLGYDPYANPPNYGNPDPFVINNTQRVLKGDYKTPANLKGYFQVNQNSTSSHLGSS
Sequence of UniProt O94842 (O94842 whole entry, looked up): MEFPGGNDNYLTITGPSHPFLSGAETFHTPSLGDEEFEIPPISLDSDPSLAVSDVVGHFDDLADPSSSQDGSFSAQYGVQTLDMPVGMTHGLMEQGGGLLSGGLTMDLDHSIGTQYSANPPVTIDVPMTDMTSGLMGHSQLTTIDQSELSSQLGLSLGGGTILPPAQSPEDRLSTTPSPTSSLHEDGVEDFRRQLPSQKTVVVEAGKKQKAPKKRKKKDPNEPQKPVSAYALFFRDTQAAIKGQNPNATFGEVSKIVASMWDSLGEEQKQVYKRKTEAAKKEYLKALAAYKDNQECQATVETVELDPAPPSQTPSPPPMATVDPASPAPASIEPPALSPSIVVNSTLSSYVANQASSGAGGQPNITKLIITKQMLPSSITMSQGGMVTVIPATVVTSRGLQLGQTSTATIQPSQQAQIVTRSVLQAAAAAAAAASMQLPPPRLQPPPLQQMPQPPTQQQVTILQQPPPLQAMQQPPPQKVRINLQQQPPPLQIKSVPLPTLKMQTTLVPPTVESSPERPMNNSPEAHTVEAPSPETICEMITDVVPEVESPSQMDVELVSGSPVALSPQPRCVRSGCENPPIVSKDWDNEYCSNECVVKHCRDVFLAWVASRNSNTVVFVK
Sequence of UniProt P22314 (P22314 whole entry, looked up): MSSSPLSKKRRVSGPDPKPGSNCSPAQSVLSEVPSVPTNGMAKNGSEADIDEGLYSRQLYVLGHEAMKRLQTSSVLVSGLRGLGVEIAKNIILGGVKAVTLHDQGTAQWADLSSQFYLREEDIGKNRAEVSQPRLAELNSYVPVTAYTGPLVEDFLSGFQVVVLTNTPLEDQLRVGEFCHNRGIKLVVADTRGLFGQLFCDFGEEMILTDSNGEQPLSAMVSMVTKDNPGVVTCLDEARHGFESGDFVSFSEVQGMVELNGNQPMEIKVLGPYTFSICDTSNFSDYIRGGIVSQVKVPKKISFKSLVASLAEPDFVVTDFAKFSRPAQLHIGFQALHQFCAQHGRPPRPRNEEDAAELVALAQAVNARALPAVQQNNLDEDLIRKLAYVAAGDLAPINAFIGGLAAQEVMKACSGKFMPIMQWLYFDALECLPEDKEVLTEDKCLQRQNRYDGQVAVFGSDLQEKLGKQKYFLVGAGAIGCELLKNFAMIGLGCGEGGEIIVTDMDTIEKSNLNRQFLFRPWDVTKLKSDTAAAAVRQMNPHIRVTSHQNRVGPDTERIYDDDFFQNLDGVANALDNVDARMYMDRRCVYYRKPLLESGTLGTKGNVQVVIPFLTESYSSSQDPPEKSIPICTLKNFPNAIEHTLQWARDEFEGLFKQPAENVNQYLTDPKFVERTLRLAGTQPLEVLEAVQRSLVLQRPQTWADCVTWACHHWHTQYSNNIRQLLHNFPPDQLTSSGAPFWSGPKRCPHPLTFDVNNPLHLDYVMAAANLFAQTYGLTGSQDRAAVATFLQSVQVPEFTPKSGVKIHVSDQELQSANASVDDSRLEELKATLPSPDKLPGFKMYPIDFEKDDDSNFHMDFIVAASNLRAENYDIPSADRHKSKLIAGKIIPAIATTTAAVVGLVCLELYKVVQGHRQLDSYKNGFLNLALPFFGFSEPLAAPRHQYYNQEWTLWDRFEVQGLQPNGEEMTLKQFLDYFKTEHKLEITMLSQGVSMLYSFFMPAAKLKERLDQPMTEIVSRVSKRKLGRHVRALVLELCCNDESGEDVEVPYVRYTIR
Sequence of UniProt Q9BQE3 (Q9BQE3 whole entry, looked up): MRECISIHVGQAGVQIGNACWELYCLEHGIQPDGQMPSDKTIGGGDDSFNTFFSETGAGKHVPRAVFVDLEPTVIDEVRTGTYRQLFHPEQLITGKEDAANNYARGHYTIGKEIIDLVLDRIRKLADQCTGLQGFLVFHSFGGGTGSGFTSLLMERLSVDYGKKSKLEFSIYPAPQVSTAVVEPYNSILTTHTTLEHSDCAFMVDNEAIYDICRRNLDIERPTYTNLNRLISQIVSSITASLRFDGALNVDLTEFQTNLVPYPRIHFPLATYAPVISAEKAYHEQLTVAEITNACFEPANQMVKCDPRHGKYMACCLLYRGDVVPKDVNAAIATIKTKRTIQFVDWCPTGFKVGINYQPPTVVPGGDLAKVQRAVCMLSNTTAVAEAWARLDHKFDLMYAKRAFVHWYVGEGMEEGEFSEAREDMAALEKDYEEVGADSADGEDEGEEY

Target	log2 fold change (vemurafenib)	log2 fold change [1]	log2 fold change (barasertib)	log2 fold change [2]	log2 fold change (volasertib)	log2 fold change [3]	log2 fold change [4]	log2 fold change [5]	log2 fold change (saracatinib)	log2 fold change (sotrastaurin)	log2 fold change (alvocidib)	log2 fold change (Tubastatin A)	log2 fold change [6]	log2 fold change (defactinib)	log2 fold change [7]	log2 fold change (encorafenib)	log2 fold change [8]	log2 fold change (alisertib)	log2 fold change [9]	log2 fold change (gefitinib)
TDRD3 isoform 3 (UniProt Q9H7E2)	0.012	-0.01	-0.043	0.041	-0.054	0.137	0.164	-0.078	-0.094	0.014	0.043	-0.08	0.025	0.033	0.097	-0.006	-0.029	-0.084	-0.042	0.297
UBAP2 (UniProt Q5T6F2)	0.009	0.016	-0.007	0.071	-0.002	0.004	-0.172	0.106	0.028	0.02	-0.081	0.026	-0.026	-0.003	0.005	0.033	-0.021	0.005	0.011	0.014
TP53RK (UniProt Q96S44)	-0.018	0.047	0	-0.058	-0.002	0.013	0.025	-0.039	-0.049	-0.023	-0.012	0.054	-0.037	0.019	-0.026	0.028	0.025	0.001	0.002	-0.042
UGDH (UniProt O60701)	0.008	0.017	-0.003	-0.062	-0.045	0.011	-0.028	-0.021	0.187	0.003	0.023	-0.151	0.015	0.071	-0.132	0.047	0.037	-0.025	-0.004	-0.042
TERF2IP (UniProt Q9NYB0)	-0.009	-0.003	-0.006	0.075	0.022	-0.015	0.269 (active)	-0.152	-0.003	0.008	0.087	0.014	0.009	-0.008	0.019	0	-0.038	-0.015	0.011	-0.003
TUBB6 (UniProt Q9BUF5)	0.007	0.002	-0.015	0.003	-0.068	-0.007	-0.019	0.014	0.032	-0.024	0.023	-0.064	0.015	0.034	0.023	0.017	0.056	0.028	0.011	-0.024
UBR3 isoform 4 (UniProt Q6ZT12)	0.035	-0.001	0.026	-0.033	-0.091	-0.011	-0.015	-0.044	0.044	0.009	0.012	-0.155	0.074	-0.062	-0.03	-0.006	0.054	-0.005	0.005	0.018
TPST2 (UniProt O60704)	0.053	0.009	0.097	0.075	-0.024	-0.011	-0.851 (active)	0.188	0.011	0.065	-0.107	0.059	0.041	-0.038	-0.02	0.03	-0.049	0.478	0.025	0.072
TUBA1C (UniProt Q9BQE3)	0.036	0.026	0.013	0.009	-0.059	-0.029	-0.082	0.022	0.054	0.044	0	-0.001	0.011	0.009	0.06	-0.002	0.023	-0.012	0.001	-0.042
UBA1 (UniProt P22314)	0.018	0.005	0.023	-0.063	-0.036	-0.006	-0.027	0.004	-0.02	0.008	0.012	-0.082	0.007	-0.011	-0.026	-0.017	0.139	0.001	0.002	-0.01
UBR1 (UniProt Q8IWV7)	-0.018	0.025	0.054	-0.032	-0.07	0.03	-0.046	-0.038	0.019	0.004	-0.018	-0.026	0.009	0.001	-0.03	0.033	0.055	0.003	-0.007	0.016
TOX4 (UniProt O94842)	-0.019	0.005	0.017	0.06	-0.027	-0.018	-0.235	0.147	0.041	0.005	-0.16	-0.006	0.027	0.025	-0.022	-0.011	-0.082	0.028	-0.013	-0.016
TOR3A (UniProt Q9H497)	-0.001	-0.11	-0.031	-0.013	-0.05	-0.006	-0.123	0.057	0.014	0.03	0.01	-0.016	0.004	0.01	0.019	0.006	-0.006	0.032	-0.367	0.018
TMOD1 (UniProt P28289)	-0.015	-0.02	0.027	-0.027	-0.031	-0.024	0.041	-0.031	-0.001	-0.017	0.017	-0.081	0.042	0.046	-0.009	-0.004	-0.002	0.014	0.016	-0.008
TRMT12 (UniProt Q53H54)	0.059	-0.009	0.068	-0.17	-0.052	0.047	-0.303	0.281	-0.021	-0.047	-0.022	-0.106	-0.113	-0.058	0.007	0.041	0.088	-0.031	0.018	0.123
TIAL1 isoform 2 (UniProt Q01085)	-0.009	0.014	-0.023	0.072	0.005	0.002	-0.076	0.056	-0.02	-0.017	-0.005	0.05	-0.015	0.006	-0.005	0.009	-0.053	0.027	0.013	0.041
